# Measurements taken from PubChem BioAssay AID1159580 (chemical genetic matrix, 2015).
# Out of some 5,500 compounds screened, about 2,000 (36%) were called active. Another 18% or so got no clear call; they are omitted. The list shows a part of the results. A number with no mark means an inactive call. Rule as the data show it: active = normalized growth mostly below about 0.91 (no sharp cut-off); inconclusive = no clear call, values can overlap the other calls; inactive = mostly above about 0.92.
# Assay: chemical genetic growth profiling, strain panel (AID 1159580);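 also: tested at 20 µM; growth read once vehicle control cultures reached saturation at 30 °C; 1 = growth at the plate median or of vehicle wells; lower values mean less growth of the strain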
# Conditions: growth OD
# [1] = S. cerevisiae deletion strains, locus YAL013W, strain DEP1, active compounds read low
# [2] = S. cerevisiae deletion strains, locus YHR030C, strain SLT2, active compounds read low
# [3] = S. cerevisiae deletion strains, locus YMR307W, strain GAS1, active compounds read low
smiles,measurement,setting,value
CCCCCCCCCCc1ccc(-c2ccccc2)cc1,normalized growth,[1],0.982
same,normalized growth,"S. cerevisiae deletion strains, locus YBR229C, strain ROT2, active compounds read low",1.01
same,normalized growth,"S. cerevisiae deletion strains, locus YDL101C, strain DUN1, active compounds read low",0.99
same,normalized growth,"S. cerevisiae deletion strains, locus YDR150W, strain NUM1, active compounds read low",0.976
same,normalized growth,"S. cerevisiae deletion strains, locus YEL061C, strain CIN8, active compounds read low",0.988
same,normalized growth,"S. cerevisiae deletion strains, locus YGR078C, strain PAC10, active compounds read low",0.988
same,normalized growth,[2],0.769
same,normalized growth,"S. cerevisiae deletion strains, locus YHR087W, strain rtc3, active compounds read low",1.09
same,normalized growth,"S. cerevisiae deletion strains, locus YJL187C, strain SWE1, active compounds read low",1.01
same,normalized growth,"S. cerevisiae deletion strains, locus YJR043C, strain POL32, active compounds read low",0.992
same,normalized growth,"S. cerevisiae deletion strains, locus YJR075W, strain HOC1, active compounds read low",0.989
same,normalized growth,"S. cerevisiae deletion strains, locus YLR039C, strain RIC1, active compounds read low",0.992
same,normalized growth,"S. cerevisiae deletion strains, locus YLR058C, strain SHM2 (second series), active compounds read low",1.01
same,normalized growth,"S. cerevisiae deletion strains, locus YLR085C, strain ARP6, active compounds read low",0.845
same,normalized growth,"S. cerevisiae deletion strains, locus YLR262C, strain YPT6, active compounds read low",0.941
same,normalized growth,"S. cerevisiae deletion strains, locus YML094W, strain GIM5, active compounds read low",0.97
same,normalized growth,"S. cerevisiae deletion strains, locus YMR219W, strain ESC1, active compounds read low",0.998
same,normalized growth,"S. cerevisiae deletion strains, locus YMR263W, strain SAP30, active compounds read low",0.999
same,normalized growth,[3],0.669
same,normalized growth,"S. cerevisiae deletion strains, locus YNL153C, strain GIM3, active compounds read low",1
same,normalized growth,"S. cerevisiae deletion strains, locus YNL298W, strain CLA4 (second series), active compounds read low",0.926
same,normalized growth,"S. cerevisiae deletion strains, locus YNL322C, strain KRE1, active compounds read low",0.974
same,normalized growth,"S. cerevisiae deletion strains, locus YNR030W, strain Alg12, active compounds read low",0.958
same,normalized growth,"S. cerevisiae deletion strains, locus YPL055C, strain LGE1, active compounds read low",1.06
same,normalized growth,"S. cerevisiae deletion strains, locus YPL241C, strain CIN2, active compounds read low",0.982
same,normalized growth,"S. cerevisiae deletion strains, locus YPR135W, strain CTF4, active compounds read low",0.897
same,normalized growth,"S. cerevisiae strains, strain wild type, active compounds read low",0.902 (active)
NCCc1c[nH]c2ccc(O)cc12,normalized growth,[1],1.02
same,normalized growth,"S. cerevisiae deletion strains, locus YAL040C, strain CLN3, active compounds read low",0.969
same,normalized growth,"S. cerevisiae deletion strains, locus YCL061C, strain MRC1 (second series), active compounds read low",1.01
same,normalized growth,"S. cerevisiae deletion strains, locus YDR363W, strain ESC2, active compounds read low",1.01
same,normalized growth,"S. cerevisiae deletion strains, locus YER002W, strain NOP16, active compounds read low",1.01
same,normalized growth,[2],1.02
same,normalized growth,"S. cerevisiae deletion strains, locus YHR079C, strain IRE1, active compounds read low",1.02
same,normalized growth,"S. cerevisiae deletion strains, locus YJL095W, strain BCK1, active compounds read low",1.01
same,normalized growth,"S. cerevisiae deletion strains, locus YJR066W, strain TOR1, active compounds read low",0.942
same,normalized growth,"S. cerevisiae deletion strains, locus YLR113W, strain HOG1, active compounds read low",0.991
same,normalized growth,[3],1.03
same,normalized growth,"S. cerevisiae deletion strains, locus YNL175C, strain NOP13, active compounds read low",1.01
same,normalized growth,"S. cerevisiae deletion strains, locus YNL183C, strain NPR1, active compounds read low",0.949
same,normalized growth,"S. cerevisiae deletion strains, locus YNL197C, strain WHI3, active compounds read low",1
same,normalized growth,"S. cerevisiae deletion strains, locus YNL224C, strain SQS1, active compounds read low",1.01
same,normalized growth,"S. cerevisiae deletion strains, locus YOR083W, strain WHI5 (second series), active compounds read low",1.04
same,normalized growth,"S. cerevisiae deletion strains, locus YOR231W, strain MKK1, active compounds read low",1.02
same,normalized growth,"S. cerevisiae deletion strains, locus YPL256C, strain CLN2, active compounds read low",1.01
